# Data published in PMC4336329 (PLoS ONE, 2015).
# In all, about 310,000 compounds went through this assay and about 14,000 (4.5%) showed an effect of 50% or more. Effects have a minus sign here. This is one part of a sample in which strong results are shown more often than they occur.
# Molecular target: human ether-à-go-go-related gene (hERG) potassium channel (human, UniProt Q12809)
# Test: primary screen, population patch clamp on CHO cells stably expressing hERG; higher = less effect of the substance
# 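Note: peak tail current of the secondary pulse compared with the same well before compound.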
# human ether-à-go-go-related gene (hERG) potassium channel, sequence (Q12809 whole entry, looked up): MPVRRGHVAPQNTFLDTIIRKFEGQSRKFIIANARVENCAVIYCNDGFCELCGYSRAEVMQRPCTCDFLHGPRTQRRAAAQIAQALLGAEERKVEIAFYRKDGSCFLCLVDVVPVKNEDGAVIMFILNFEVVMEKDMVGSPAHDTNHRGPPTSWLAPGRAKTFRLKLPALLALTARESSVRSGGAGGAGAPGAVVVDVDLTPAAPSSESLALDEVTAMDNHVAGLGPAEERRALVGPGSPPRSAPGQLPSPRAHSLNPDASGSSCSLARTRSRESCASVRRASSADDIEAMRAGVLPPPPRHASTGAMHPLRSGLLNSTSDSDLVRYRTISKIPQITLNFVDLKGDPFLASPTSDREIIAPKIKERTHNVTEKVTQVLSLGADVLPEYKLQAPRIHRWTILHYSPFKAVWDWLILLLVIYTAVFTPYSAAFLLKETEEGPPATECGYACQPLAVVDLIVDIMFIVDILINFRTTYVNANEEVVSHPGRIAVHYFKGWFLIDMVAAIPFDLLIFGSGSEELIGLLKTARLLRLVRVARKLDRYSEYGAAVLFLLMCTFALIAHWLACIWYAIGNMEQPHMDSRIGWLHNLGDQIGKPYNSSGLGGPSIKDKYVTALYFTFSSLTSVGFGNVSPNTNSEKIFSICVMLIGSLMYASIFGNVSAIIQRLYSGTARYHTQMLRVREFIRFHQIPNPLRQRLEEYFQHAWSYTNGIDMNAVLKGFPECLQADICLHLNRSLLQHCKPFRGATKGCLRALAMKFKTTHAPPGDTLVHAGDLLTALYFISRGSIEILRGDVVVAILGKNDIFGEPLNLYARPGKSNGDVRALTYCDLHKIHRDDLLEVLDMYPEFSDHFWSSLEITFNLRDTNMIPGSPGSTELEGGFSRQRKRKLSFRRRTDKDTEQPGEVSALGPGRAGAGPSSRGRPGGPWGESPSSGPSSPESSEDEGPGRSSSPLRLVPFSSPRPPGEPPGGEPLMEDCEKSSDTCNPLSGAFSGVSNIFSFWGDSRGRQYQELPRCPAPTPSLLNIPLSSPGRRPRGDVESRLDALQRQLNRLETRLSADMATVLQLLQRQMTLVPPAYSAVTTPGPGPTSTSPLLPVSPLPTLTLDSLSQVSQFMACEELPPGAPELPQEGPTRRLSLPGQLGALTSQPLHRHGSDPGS
row,Compound,"hERG current change (%, negative = inhibition) at 10uM"
1,O=C(NNC(=O)C1CC=CCC1C(=O)O)c1cccs1 (stereo not drawn),16.2%
2,CCC1=C(OC(=O)N(CC)CC)N2C(=O)OC(=NCC(=O)OC)[C@]2(C)[C@H]2C1=CC[C@H]1C(=O)NC(=O)[C@H]12,-15.5%
3,OCCC1CN(Cc2ccc(-n3cccn3)cc2)CCN1Cc1ccccc1 (stereo not drawn),-59.8%
4,COCCCN1C2=C(C(=O)CC(C)(C)C2)C(c2ccc(O)c(OC)c2)C2=C1CC(C)(C)CC2=O,11.2%
5,O=C(CN1CCN(CC(=O)Nc2ccc(F)cc2)CC1)NCC1(N2CCOCC2)CCCCC1,-73.4%
6,CCc1onc(C)c1C(=O)Nc1ccc(N2CCOCC2)cc1,15%
7,N#C/C(=C/c1ccc(O)cc1)C(=O)NCc1ccc(Cl)cc1,23.1%
8,Cc1ccc(/C=C2\SC(=S)N(c3cccnc3)C2=O)cc1,18.9%
9,N/C(=N\OC(=O)CCCOc1ccccc1)c1ccccc1,7.28%
10,Cc1ccc(NC(=O)CCS(=O)(=O)c2cccc3nonc23)c(Br)c1,6.97%
11,Cc1cccc(NC(=O)CNC(=O)COc2ccc(-c3ccc(C#N)cc3)cc2)c1C,4.86%
12,Cl.c1ccc2c(c1)CC(N1CCCCC1)c1ccccc1S2 (stereo not drawn),9.15%
13,COc1ccc(C2=NC(=O)NC2c2ccc(OC)cc2)cc1 (stereo not drawn),-29.4%
14,COc1ccc2c(CCNC(=O)c3ccco3)c[nH]c2c1,-1.53%
15,CCC(C)(C)NC(=O)C(c1ccc(F)cc1)N(Cc1cccc(OC)c1)C(=O)c1cnccn1 (stereo not drawn),9.72%
16,COc1ccc2cc(C(=O)C3CCCN(Cc4ccccn4)C3)ccc2c1 (stereo not drawn),-66.2%
17,CC(C)C(=O)NNC(=O)c1c(O)c2ccccc2[nH]c1=O,10.3%
18,CCOC(=O)c1c(NC(=O)c2cccc(N3C(=O)CCC3=O)c2)sc2c1CCN(CC)C2.Cl,-31.5%
19,Cc1cccc(N/C(=N/S(=O)(=O)c2ccccc2)c2ccccc2)n1,-24.9%
20,Cc1c(CCO)sc[n+]1CC(=O)OC12CC3CC(CC(C3)C1)C2.[Cl-],19.8%
21,CCCSc1nc(-n2ncc(C#N)c2N)c2c3c(sc2n1)CCC(C)C3 (stereo not drawn),5.45%

row,Compound,"hERG current change (%, negative = inhibition) at 10uM"
1,Cc1ccc(CN2CCN(CC(=O)NCCCN3CCN(c4ccc(F)cc4)CC3)C2=O)cc1,-66%
2,O=c1cc(Cc2nnc(SCc3ccccc3)n2-c2ccc(Cl)cc2)[nH]c(=O)[nH]1,0.593%
3,CCCCn1c(=O)[nH]c(=O)c2c1nc(-c1ccc(OC(F)F)c(OC)c1)n2C,17.1%
4,COc1ccc(N2CC(C(=O)N[C@@H](C)C(=O)NC3CCCC3)CC2=O)cc1 (stereo partly drawn),15.7%
5,O=C(CCNC(=O)c1ccc(Br)cc1)NCc1ccccc1F,-13%
6,Cc1ccc(OCCOCCN2CCCCC2)c([N+](=O)[O-])c1.O=C(O)C(=O)O,-37.5%
7,Cn1c(SCC(=O)N2CCN(c3ccccc3)CC2)nnc1-c1ccncc1,-19.5%
8,Cc1[nH]n(-c2ccc([N+](=O)[O-])cc2)c(=O)c1C=NCCN1CCN(C(=O)c2ccccc2F)CC1,-71.2%
9,CNC(=S)N1CCN(c2ccc([N+](=O)[O-])cc2)CC1,-65.1%
10,O=C(C1=C[C@H](c2ccc(C(F)(F)F)cc2)C[C@H](OCc2ccc(CO)cc2)O1)N1CCN(Cc2ccc3c(c2)OCO3)CC1,-19.5%
11,O=c1[nH]c(=O)n(Cc2ccco2)c(O)c1C=NC1CC1,9.35%
12,COC(=O)c1c(NC(=O)c2ccco2)sc2c1CCN(C(C)C)C2.Cl,-62.5%
13,C=CCn1c(SCc2ccc(C#N)cc2)nnc1-c1ccc(C)cc1,-71.3%
14,CC1CCc2sc(C(=O)N3CCC(C(N)=O)CC3)cc2C1 (stereo not drawn),5.36%
15,COc1cc2c(cc1OC)C(c1cccc(C)c1)CC(=O)N2 (stereo not drawn),-10.5%
16,S=C(CN1CCCC1=S)N1CCOCC1,17.3%
17,N#Cc1nc(-c2ccco2)oc1N1CCCC1,-11.1%
18,Cc1ccc(CN2CCN(Cc3c(C)nn(-c4ccc(F)cc4)c3C)CC2CCO)o1 (stereo not drawn),-34.6%
19,Cc1ccc(CN2CCNC(=O)C2CC(=O)N(Cc2c(C)nn(C)c2C)C2CC2)o1 (stereo not drawn),23.9%
20,CCOc1ccccc1NC(=O)NNS(=O)(=O)c1cc(C)ccc1C,6.71%
21,O=C(Nc1ccc(S(=O)(=O)N2CCOCC2)cc1)c1ccc(F)cc1,-6.51%

row,Compound,"hERG current change (%, negative = inhibition) at 10uM"
1,Cc1ccccc1C(NC(N)=O)c1ccccc1 (stereo not drawn),0.289%
2,COc1ccc(CC(=O)NC(C)C2COc3ccccc3O2)cc1OC (stereo not drawn),-0.81%
3,CC1CCN(S(=O)(=O)c2cc(C(=O)N3CCN(c4ncccn4)CC3)ccc2Br)CC1,-72.4%
4,OCCC1CN(Cc2ccc(F)cc2)CCN1CCc1ccccc1 (stereo not drawn),-74.2%
5,COc1ccc(N2CCN(C(=O)c3oc4ccccc4c3NC(=O)Cc3ccc(OC)c(OC)c3)CC2)cc1,-28.7%
6,CCOC(=O)c1ccc(CSC(=N)N)o1,17.2%
7,CC1CCC(NC(=O)c2cc(C3CC3)nn2-c2ccccc2)CC1 (stereo not drawn),-34.9%
8,CC(=O)C1=C(c2ccccc2)NC(=O)NC1c1ccc(O)c(Cl)c1 (stereo not drawn),17.6%
9,CCC(C)CCN1C(Nc2ccccc2)=NC[C@@H]1Cc1ccccc1 (stereo partly drawn),-59.6%
10,CCN(CC(=O)NCc1cccs1)CC(=O)Nc1c(Cl)ccc(C)c1Cl,-16.8%
11,CN(CC(=O)Nc1ccc(Cl)cc1)C(=O)c1ccc(-n2cncn2)c([N+](=O)[O-])c1,-70.3%
12,Br.C=CCn1c(C)csc1=Nc1ccccc1C,4.02%
13,COc1cccc(OCC(O)CN2CCC(Cc3ccccc3)CC2)c1.Cl (stereo not drawn),-70.4%
14,CC(C)N1CCc2c(sc(NC(=O)c3nc4ccccc4s3)c2C(N)=O)C1.Cl,-45.1%
15,O=C(CN1c2ccccc2S(=O)(=O)c2ccccc21)NCc1ccccc1,9.11%
16,Cc1cc(Cl)ccc1NC(=S)NCCCN1CCCC1=O,7.99%
17,COc1cc(C(=O)OCC(=O)N2CCC(Cc3ccccc3)CC2)cc(OC)c1OC,-16.9%
18,CCn1c(CCCNC(=O)c2ccc(F)cc2)nc2ccccc21,-41.3%
19,COc1ccc(-c2nn(-c3ccccc3)cc2/C=C2/SC(=S)N(CCCC(=O)O)C2=O)c(C)c1,26%
20,Cc1cccc(NC(=O)c2cc3c(s2)-c2c(C)cccc2OC3)n1,29.2%
21,Cc1cccc(C2c3[nH]c4ccccc4c3CCN2C(=O)c2ocnc2C)n1 (stereo not drawn),-10.5%

row,Compound,"hERG current change (%, negative = inhibition) at 10uM"
1,CCc1ccc(OCC(=O)N2CCN=C2c2ccccc2)cc1,-5.36%
2,CN(C)c1ccc(NC(=O)c2ccc(COc3cccc(Cl)c3)o2)cc1,0.95%
3,Cc1nc2ncnn2c(C)c1CCC(=O)N1CCN(Cc2ccccc2)CC1,-7.67%
4,CCOc1ccc(S(=O)(=O)N(CC(=O)NCc2cccnc2)c2ccc(F)cc2)cc1,-72.5%
5,CCOCCCNC(=O)C1CCN(Cc2ccc(OCc3ccccc3)c(OC)c2)CC1.O=C(O)C(=O)O,-43.3%
6,O=C1CCCC(=O)C1=C1SCCCS1,-5.96%
7,OCCN1CCN(CC#CCC(c2ccccc2)c2ccccc2)CC1,-22.9%
8,CC(=O)c1ccc(N2Cc3ccccc3C2)cc1,-2.58%
9,O=C1NC(=O)C(CCc2ccncc2)(Cc2ccc3c(c2)OCO3)C(=O)N1CCc1ccccc1 (stereo not drawn),-32.5%
10,COc1ccccc1NC(=S)N1CCN(C/C=C/c2ccccc2)CC1,-0.974%
11,COCCNC(=O)/C(C#N)=C/c1cc(C)n(C2CCCCC2)c1C,-0.875%
12,COc1ccc(CN2CCN(c3ccccn3)CC2)c(OC)c1,-75.9%
13,CCN1CCN(CCCNC(=O)C2c3ccccc3C(=O)N(c3ccc(OC)cc3)C2c2ccc(OC)cc2)CC1 (stereo not drawn),1.22%
14,CCOC(=O)C(C)Sc1nnc(Cc2cc(=O)[nH]c(=O)[nH]2)n1-c1cccc(OC)c1 (stereo not drawn),0.328%
15,CN(Cc1ccccc1)C(=O)c1ccc2c(c1)OCCO2,5.55%
16,COCCCN(C(=O)CCOc1ccc(C)cc1)c1c(N)n(Cc2ccccc2)c(=O)[nH]c1=O,-20.2%
17,Fc1ccc(CN2CCCN(Cc3nc(-c4ccc5c(c4)OCO5)no3)CC2)cc1,-62.2%
18,CCOC(=O)c1sc(NC(=O)c2cc(S(=O)(=O)N3CCOCC3)ccc2C)nc1C,-60.9%
19,CN1c2ccccc2C(O)=C(C(=S)Nc2ccccc2)S1(=O)=O,22.7%
20,O=C(O)c1ccc(-n2nncc2-c2ccccc2)cc1,8.58%
21,CCN(C(=O)C(C)N1C(=O)/C(=C/c2cccs2)SC1=S)C1CCS(=O)(=O)C1 (stereo not drawn),-27.3%
